PubChem BioAssay (NCATS)
Results filed as inconclusive are left out. The source made the active and inactive calls. Unless noted, calls come from the whole dose curve; as a rule, active = well fitted curve in the direction sought with a large enough effect; inconclusive = small, poorly fitted or top-dose-only effect, or another doubt; inactive = no such curve, though single readings can be large; an effect the other way counts as inactive or inconclusive.

Columns and labels:
[1] = target: ATP-dependent 6-phosphofructokinase (Trypanosoma brucei brucei) (UniProt O15648); experiment: qHTS Assay to Find Inhibitors of T. brucei phosphofructokinase: hit validation (AID 492961);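 note: luminescence reports ADP formed as PFK phosphorylates fructose-6-phosphate with ATP; % is set by controls: 0 for no effect and ±100 for the full control effect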
ATP-dependent 6-phosphofructokinase (Trypanosoma brucei brucei), sequence (O15648 whole entry, looked up): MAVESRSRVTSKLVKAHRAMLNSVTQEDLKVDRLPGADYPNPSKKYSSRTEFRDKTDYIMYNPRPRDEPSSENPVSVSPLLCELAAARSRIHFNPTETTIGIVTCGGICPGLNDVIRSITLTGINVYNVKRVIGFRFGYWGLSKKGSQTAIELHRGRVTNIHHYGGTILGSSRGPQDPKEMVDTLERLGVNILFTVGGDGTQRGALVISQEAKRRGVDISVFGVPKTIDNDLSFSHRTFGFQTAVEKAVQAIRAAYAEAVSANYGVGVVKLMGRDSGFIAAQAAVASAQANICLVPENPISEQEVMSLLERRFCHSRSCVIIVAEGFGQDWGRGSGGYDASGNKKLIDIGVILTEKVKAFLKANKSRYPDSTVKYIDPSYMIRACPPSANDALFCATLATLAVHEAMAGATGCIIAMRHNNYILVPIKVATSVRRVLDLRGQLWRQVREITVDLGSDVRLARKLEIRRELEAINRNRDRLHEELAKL
Method in brief: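 Percent activity derived from corrected luminescence, normalized between 0x and 1x enzyme controls, then fitted to concentration-response curves. Conditions: 1.25 nM PFK, 0.1 mM ATP, 0.5 mM F6P, 45 min RT.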

[2] = target: Ubiquitin carboxyl-terminal hydrolase 1 (Homo sapiens) (UniProt O94782); experiment: Inhibitors of USP1/UAF1: Pilot qHTS (AID 504865);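 note: rhodamine fluorescence freed from ubiquitin-rhodamine substrate followed over time; top concentration of the series differs between compounds; % is set by controls: 0 for no effect and ±100 for the full control effect; nearly all actives have a fitted effect of over 35% in size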
Ubiquitin carboxyl-terminal hydrolase 1 (Homo sapiens), sequence (O94782 whole entry, looked up): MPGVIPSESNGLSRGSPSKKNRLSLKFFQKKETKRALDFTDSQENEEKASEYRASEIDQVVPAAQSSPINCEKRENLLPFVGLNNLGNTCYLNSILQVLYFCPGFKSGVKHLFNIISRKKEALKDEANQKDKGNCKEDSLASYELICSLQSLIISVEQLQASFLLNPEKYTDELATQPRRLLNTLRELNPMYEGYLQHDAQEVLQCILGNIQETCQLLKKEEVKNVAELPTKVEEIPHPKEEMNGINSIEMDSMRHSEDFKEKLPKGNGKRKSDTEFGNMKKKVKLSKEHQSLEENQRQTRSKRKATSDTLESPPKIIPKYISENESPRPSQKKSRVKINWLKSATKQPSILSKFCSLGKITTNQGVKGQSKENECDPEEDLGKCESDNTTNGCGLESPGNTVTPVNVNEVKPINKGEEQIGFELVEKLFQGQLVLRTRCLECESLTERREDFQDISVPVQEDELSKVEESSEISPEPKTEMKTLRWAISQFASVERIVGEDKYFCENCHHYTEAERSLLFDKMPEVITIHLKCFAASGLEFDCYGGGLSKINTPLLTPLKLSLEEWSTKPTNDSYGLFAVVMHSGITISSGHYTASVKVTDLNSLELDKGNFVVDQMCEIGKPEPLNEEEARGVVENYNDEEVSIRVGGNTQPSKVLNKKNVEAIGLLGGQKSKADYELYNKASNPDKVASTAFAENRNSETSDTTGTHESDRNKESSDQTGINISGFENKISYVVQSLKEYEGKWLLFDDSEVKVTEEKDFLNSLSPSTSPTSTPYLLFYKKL
Method in brief: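 USP1/UAF1 complex (1nM) preincubated with compound 15 min at room temperature, then Ub-Rho substrate (150nM final) added. Fluorescence read kinetically at 480/540 nm, 6 reads every 60 seconds. Buffer: 50mM HEPES pH 7.8, 0.5mM EDTA, 0.1 mg/ml BSA, 1mM TCEP, 0.01% Tween-20.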

[3] = target: Luciferin 4-monooxygenase (Photinus pyralis) (UniProt P08659); experiment: Biochemical firefly luciferase enzyme assay for NPC (AID 624030);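 note: purified P. pyralis luciferase at 10 nM with luciferin and ATP substrate; 0% = DMSO and -100% = full luciferase inhibition by PTC124 control; nearly all actives have a fitted effect of over 70% in size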
Luciferin 4-monooxygenase (Photinus pyralis), sequence (P08659 whole entry, looked up): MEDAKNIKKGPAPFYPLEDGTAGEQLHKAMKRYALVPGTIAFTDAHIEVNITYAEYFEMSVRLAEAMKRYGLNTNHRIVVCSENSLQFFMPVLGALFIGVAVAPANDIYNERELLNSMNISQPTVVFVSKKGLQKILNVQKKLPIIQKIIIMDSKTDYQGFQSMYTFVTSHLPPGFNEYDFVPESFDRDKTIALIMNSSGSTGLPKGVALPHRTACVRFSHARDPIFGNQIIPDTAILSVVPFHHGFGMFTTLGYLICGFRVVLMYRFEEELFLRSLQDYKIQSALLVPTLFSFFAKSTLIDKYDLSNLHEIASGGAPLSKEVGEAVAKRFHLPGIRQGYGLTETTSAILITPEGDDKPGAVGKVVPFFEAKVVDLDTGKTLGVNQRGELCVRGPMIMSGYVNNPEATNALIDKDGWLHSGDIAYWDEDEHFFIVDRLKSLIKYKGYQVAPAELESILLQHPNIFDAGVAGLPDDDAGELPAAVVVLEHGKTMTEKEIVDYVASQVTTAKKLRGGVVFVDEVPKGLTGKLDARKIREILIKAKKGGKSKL
Method in brief: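 Counter-screen for direct inhibition of the luciferase enzyme by approved-drug library compounds, run at 10 nM enzyme in 50 mM Tris acetate (final). Luminescence was read within 5 min of enzyme-buffer addition and normalized to PTC124 versus DMSO (0%).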

[4] = S16 Schwann cell viability assay (CellTiter-Glo assay) (AID 624031);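 note: native untransfected S16 rat Schwann cells; cellular ATP luminescence as a viability measure; plate controls were DMSO-treated cells for no effect and cell-free wells for full effect; nearly all actives have a fitted effect of over 70% in size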
Method in brief: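 Concentration-effect curves come from CellTiter-Glo luminescence of S16 rat Schwann cells after 24 h compound exposure. Each reading was normalized to DMSO wells (0%) and wells without cells, and curves were ranked by r2 and response magnitude.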

[5] = S16 Schwann cell PMP22 intronic element beta-lactamase assay (AID 624044; calls by dose curve; note: potency is the fitted concentration of half-maximal effect; nearly all actives have a fitted effect of over 15% in size)
Method in brief: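 Beta-lactamase reporter under a PMP22 intronic regulatory element in stable S16 rat Schwann cells; 24 h compound exposure. 460 nm blue signal normalized between DMSO (0%) and potassium clavulanate, with 535 nm FRET tracking viability; curves classed by r2 and response.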

Furin (Homo sapiens) = Furin (Homo sapiens) (UniProt P09958); experiment: Furin counterscreen qHTS for Zika virus inhibitors (AID 1347149);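 note: purified recombinant full-length human furin enzyme at 5 nM; fluorescence gain from furin cutting a BOC-RVRR-AMC peptide substrate over 15 min; top concentration of the series differs between compounds; plate controls were no-inhibitor control for no effect and no-enzyme control for full effect; nearly all actives have a fitted effect of over 70% in size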
Furin (Homo sapiens), sequence (P09958 whole entry, looked up): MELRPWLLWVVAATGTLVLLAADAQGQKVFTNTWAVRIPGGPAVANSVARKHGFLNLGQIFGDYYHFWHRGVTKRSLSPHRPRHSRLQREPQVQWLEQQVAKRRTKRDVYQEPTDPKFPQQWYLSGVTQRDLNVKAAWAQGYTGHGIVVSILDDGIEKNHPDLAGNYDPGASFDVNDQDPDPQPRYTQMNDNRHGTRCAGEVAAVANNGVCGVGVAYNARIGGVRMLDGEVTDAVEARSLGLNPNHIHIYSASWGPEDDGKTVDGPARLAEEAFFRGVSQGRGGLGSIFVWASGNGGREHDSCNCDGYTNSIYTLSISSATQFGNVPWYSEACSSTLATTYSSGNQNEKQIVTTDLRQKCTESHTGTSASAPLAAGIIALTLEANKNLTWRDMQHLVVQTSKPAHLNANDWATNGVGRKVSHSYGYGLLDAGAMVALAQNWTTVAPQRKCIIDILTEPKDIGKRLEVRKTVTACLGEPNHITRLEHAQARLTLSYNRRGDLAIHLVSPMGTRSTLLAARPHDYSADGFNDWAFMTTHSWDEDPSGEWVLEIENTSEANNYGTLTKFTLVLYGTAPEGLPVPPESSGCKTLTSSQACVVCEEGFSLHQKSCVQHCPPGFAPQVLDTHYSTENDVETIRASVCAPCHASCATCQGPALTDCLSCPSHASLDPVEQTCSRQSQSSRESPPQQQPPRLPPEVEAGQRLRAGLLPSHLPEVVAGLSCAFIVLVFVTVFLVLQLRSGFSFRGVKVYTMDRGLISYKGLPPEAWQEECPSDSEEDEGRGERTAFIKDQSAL
Method in brief: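 Counterscreen measures cleavage of 2 microM BOC-RVRR-AMC, below its ~15 microM Km, by 5 nM full-length human furin at pH 7.0 after a 15-min compound preincubation. Inhibition derives from the 15-min fluorescence increase at 37C.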

[6] = tested on: Zika virus NS2B-NS3 protease (unlinked); experiment: Optimization of GU AMC qHTS for Zika virus inhibitors: Unlinked NS2B-NS3 protease assay (AID 1347151);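 note: 0% = no-inhibitor control and -100% = no-enzyme control; nearly all actives have a fitted effect of over 80% in size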
Method in brief: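 Noncovalent complex of NS2B hydrophilic domain and NS3 protease domain, 25 nM final, in 10 mM Tris-HCl pH 8.0, 0.01% Tween 20. AMC fluorescence change over 15 min at room temperature was fitted to a 4-parameter Hill equation.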

[7] = Vero cells viability qHTS for Zika virus inhibitors (AID 1347167); note: % is set by controls: 0 for no effect and ±100 for the full control effect
Method in brief: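 To flag cytotoxic protease inhibitors, viability is measured by ATP-dependent luminescence (CellTiter Glo) after cells attached overnight receive compound for 24 to 48 hours in DMEM with 4% FBS.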

[8] = qHTS profiling for inhibitors of Plasmodium falciparum proliferation (AID 504749); note: nearly all actives have a fitted effect of over 60% in size; note: potency is the fitted concentration of half-maximal effect;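 for activity, negative = inhibition: 0% = DMSO vehicle and full inhibition = artemisinin control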; settings: P. falciparum in erythrocytes, SYBR Green DNA, 72 h, at 28.7 µM (top of the series)
Method in brief: (§1)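 Fluorescence of SYBR Green-bound parasite DNA, read at 485/535 nm, served as the growth measure. Infected erythrocytes were cultured with compound 72 h; artemisinin (0.29 uM) and DMSO wells defined the normalization range.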

3D7 = experiment: as above; settings: P. falciparum in erythrocytes, SYBR Green DNA, 72 h; series mostly up to 28.7 µM
Method in brief: as §1

AS120 = experiment: as above; settings: P. falciparum in erythrocytes, SYBR Green DNA, 72 h; series mostly up to 28.7 µM
Method in brief: as §1

ATS95 = experiment: as above; settings: P. falciparum in erythrocytes, SYBR Green DNA, 72 h; series mostly up to 28.7 µM
Method in brief: as §1

C2A = experiment: as above; settings: P. falciparum in erythrocytes, SYBR Green DNA, 72 h; series mostly up to 28.7 µM
Method in brief: as §1

CP185 = experiment: as above; settings: P. falciparum in erythrocytes, SYBR Green DNA, 72 h; series mostly up to 28.7 µM
Method in brief: as §1

CP191 = experiment: as above; settings: P. falciparum in erythrocytes, SYBR Green DNA, 72 h; series mostly up to 28.7 µM
Method in brief: as §1

CP192 = experiment: as above; settings: P. falciparum in erythrocytes, SYBR Green DNA, 72 h; series mostly up to 28.7 µM
Method in brief: as §1

CP201 = experiment: as above; settings: P. falciparum in erythrocytes, SYBR Green DNA, 72 h; series mostly up to 28.7 µM
Method in brief: as §1

CP211 = experiment: as above; settings: P. falciparum in erythrocytes, SYBR Green DNA, 72 h; series mostly up to 28.7 µM
Method in brief: as §1

CP215 = experiment: as above; settings: P. falciparum in erythrocytes, SYBR Green DNA, 72 h; series mostly up to 28.7 µM
Method in brief: as §1

CP237 = experiment: as above; settings: P. falciparum in erythrocytes, SYBR Green DNA, 72 h; series mostly up to 28.7 µM
Method in brief: as §1

CP238 = experiment: as above; settings: P. falciparum in erythrocytes, SYBR Green DNA, 72 h; series mostly up to 28.7 µM
Method in brief: as §1

CP247 = experiment: as above; settings: P. falciparum in erythrocytes, SYBR Green DNA, 72 h; series mostly up to 28.7 µM
Method in brief: as §1

CP250 = experiment: as above; settings: P. falciparum in erythrocytes, SYBR Green DNA, 72 h; series mostly up to 28.7 µM
Method in brief: as §1

CP252 = experiment: as above; settings: P. falciparum in erythrocytes, SYBR Green DNA, 72 h; series mostly up to 28.7 µM
Method in brief: as §1

CP256 = experiment: as above; settings: P. falciparum in erythrocytes, SYBR Green DNA, 72 h; series mostly up to 28.7 µM
Method in brief: as §1

CP262 = experiment: as above; settings: P. falciparum in erythrocytes, SYBR Green DNA, 72 h; series mostly up to 28.7 µM
Method in brief: as §1

CP266 = experiment: as above; settings: P. falciparum in erythrocytes, SYBR Green DNA, 72 h; series mostly up to 28.7 µM
Method in brief: as §1

CP269 = experiment: as above; settings: P. falciparum in erythrocytes, SYBR Green DNA, 72 h; series mostly up to 28.7 µM
Method in brief: as §1

CP291 = experiment: as above; settings: P. falciparum in erythrocytes, SYBR Green DNA, 72 h; series mostly up to 28.7 µM
Method in brief: as §1

CP305 = experiment: as above; settings: P. falciparum in erythrocytes, SYBR Green DNA, 72 h; series mostly up to 28.7 µM
Method in brief: as §1

CP315 = experiment: as above; settings: P. falciparum in erythrocytes, SYBR Green DNA, 72 h; series mostly up to 28.7 µM
Method in brief: as §1

CP325 = experiment: as above; settings: P. falciparum in erythrocytes, SYBR Green DNA, 72 h; series mostly up to 28.7 µM
Method in brief: as §1

CP329 = experiment: as above; settings: P. falciparum in erythrocytes, SYBR Green DNA, 72 h; series mostly up to 28.7 µM
Method in brief: as §1

DFO2036 = experiment: as above; settings: P. falciparum in erythrocytes, SYBR Green DNA, 72 h; series mostly up to 28.7 µM
Method in brief: as §1

DIV30 = experiment: as above; settings: P. falciparum in erythrocytes, SYBR Green DNA, 72 h; series mostly up to 28.7 µM
Method in brief: as §1

Dd2 = experiment: as above; settings: P. falciparum in erythrocytes, SYBR Green DNA, 72 h; series mostly up to 28.7 µM
Method in brief: as §1

ECU = experiment: as above; settings: P. falciparum in erythrocytes, SYBR Green DNA, 72 h; series mostly up to 28.7 µM
Method in brief: as §1

FAB9 = experiment: as above; settings: P. falciparum in erythrocytes, SYBR Green DNA, 72 h; series mostly up to 28.7 µM
Method in brief: as §1

HB3 = experiment: as above; settings: P. falciparum in erythrocytes, SYBR Green DNA, 72 h; series mostly up to 28.7 µM
Method in brief: as §1

JCK = experiment: as above; settings: P. falciparum in erythrocytes, SYBR Green DNA, 72 h; series mostly up to 28.7 µM
Method in brief: as §1

PC15 = experiment: as above; settings: P. falciparum in erythrocytes, SYBR Green DNA, 72 h; series mostly up to 28.7 µM
Method in brief: as §1

PC26 = experiment: as above; settings: P. falciparum in erythrocytes, SYBR Green DNA, 72 h; series mostly up to 28.7 µM
Method in brief: as §1

PC49 = experiment: as above; settings: P. falciparum in erythrocytes, SYBR Green DNA, 72 h; series mostly up to 28.7 µM
Method in brief: as §1

SC27B = experiment: as above; settings: P. falciparum in erythrocytes, SYBR Green DNA, 72 h; series mostly up to 28.7 µM
Method in brief: as §1

TAB113 = experiment: as above; settings: P. falciparum in erythrocytes, SYBR Green DNA, 72 h; series mostly up to 28.7 µM
Method in brief: as §1

TAB165 = experiment: as above; settings: P. falciparum in erythrocytes, SYBR Green DNA, 72 h; series mostly up to 28.7 µM
Method in brief: as §1

O=C1c2cccc3c2[C@@H](CCC3)CN1[C@@H]1CN2CCC1CC2
inactive: outcome [1] | Potency [2] | Potency [3] | outcome [4] | Potency (Furin (Homo sapiens)) | Potency [6] | Potency [7] | activity, negative = inhibition ([8]; parasite line A) -7.65% | activity, negative = inhibition ([8]; parasite line B) 6.33% | Potency (3D7) | Potency (AS120) | Potency (ATS95) | Potency (C2A) | Potency (CP185) | Potency (CP191) | Potency (CP192) | Potency (CP201) | Potency (CP211) | Potency (CP215) | Potency (CP238) | Potency (CP247) | Potency (CP250) | Potency (CP252) | Potency (CP256) | Potency (CP262) | Potency (CP266) | Potency (CP269) | Potency (CP291) | Potency (CP305) | Potency (CP315) | Potency (CP325) | Potency (CP329) | Potency (DFO2036) | Potency (DIV30) | Potency (ECU) | Potency (FAB9) | Potency (HB3) | Potency (JCK) | Potency (PC15) | Potency (PC26) | Potency (PC49) | Potency (SC27B) | Potency (TAB113) | Potency (TAB165)
active: Potency [5] 11.2 µM | Potency (CP237) 10 µM | Potency (Dd2) 12.6 µM
